# Screens deposited in PubChem BioAssay by Broad Institute.
# The list is not random: actives were taken first. Their share in the collection is about 3%.
# PfHsp90 yeast 2 – growth inhibition of yeast expressing Plasmodium Hsp90; AID 504621; S. cerevisiae expressing PfHsp90, BacTiter-Glo ATP, 48 h; yeast lacking PDR1 and PDR3 efflux regulators; hit rate 0.32% among 310,000; inhibition, % at 9.4 µM;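 active means every replicate shows inhibition above about 80%, whatever the replicate mean, limit read from the data; inconclusive means mean inhibition reaches the set limit but some replicate falls short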;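 further: 0% = DMSO neutral controls and 100% = 20 µM radicicol positive controls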
# esBAF inh – SWI/SNF esBAF complex inhibition; mouse ES cells, Bmi1-luciferase knock-in reporter, 24 h; 100% = twice the neutral-well signal; reporter increase, % at 12.5 µM; hit rate 2% among 350,000; AID 602393; in the data active means activation above about 40%; inconclusive means no clear call, values can overlap the other calls;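 further: 0% = median of the plate's neutral control wells and 100% = double that signal; a rise in the Bmi1 reporter signal indicates esBAF inhibition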
# MITF act – activators of MITF-driven TRPM1 promoter activity in SK-MEL-5 cells. SK-MEL-5 TRPM1-promoter luciferase, 24 h; % of positive control, neutral wells = 0. activation, % at 12.5 µM. hit rate 0.75% among 300,000. AID 588334;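 active means mean activation of at least 80% with every replicate also reaching 80%; inconclusive means mean reaches 80% but some replicate falls short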;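 further: 0% = neutral control wells and 100% = parthenolide positive control wells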
# Wnt bcat act – Wnt/beta-catenin pathway activation; Wnt/beta-catenin reporter cell assay, activator, plate reader; activation, % at 9.35 µM; hit rate 1.2% among 300,000; AID 743398; in the data active means activation above about 30%, passing the limit was not always enough; inconclusive means no clear call, values can overlap the other calls;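 further: 0% = neutral control wells and 100% = positive control wells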
# Vif inh – HIV Vif inhibition. AID 602346. hit rate 0.35% among 340,000. HEK293T cells, Vif self-association by quenched fluorescence, imaging, 24 h. inhibition, % at 7.49 µM; in the data active means inhibition above about 50%, passing the limit was not always enough; inconclusive means no clear call, values can overlap the other calls; inactive means below about 31%
# N-glyco inh – blocks N-linked glycosylation in D54 reporter cells; D54 ERlucT glycosylation luciferase reporter, 24 h; percent of 100 nM tunicamycin response; reporter increase, % at 12.5 µM; hit rate 0.23% among 360,000; AID 588692;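 active means mean luciferase reporter signal, scaled so untreated is 0 and the glycosylation-blocking control 100, at or above a set limit in every replicate; inconclusive means mean reaches the limit but not every replicate does; inactive means mean below the limit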;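 further: luciferase carries N-glycosylation sites so blocking glycosylation raises the light; 0% = median of neutral control wells and 100% = median of 100 nM tunicamycin wells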
# Active calls of the source: *; ? = inconclusive; . = no result shown.
SMILES,PfHsp90 yeast 2,esBAF inh,MITF act,Wnt bcat act,Vif inh,N-glyco inh
Cc1cccc(NC(=O)c2cc(-c3cc(C)c(C)cc3O)n[nH]2)c1,-3,70*,69,?,-4,-2
O=C(CCCOc1ccc(Cl)cc1Cl)Nc1ccccc1C(=O)O,-32,79*,50,?,-4,-5
COc1cccc(C(NC(C)=O)c2nc(-c3ccc(F)cc3OC)cs2)c1 (stereo unspecified),.,-12,.,-7,-5,50*
COc1ccccc1CCn1cnc(-c2ccccc2OC)c1C(C)C,.,.,.,-2,.,.
COc1cc(N2CCCC2)c(OC)cc1/C=C(/C#N)c1ccc(F)cc1,7,2,-3,3,63*,-3
O=Cc1c(OCc2ccccc2)ccc2ccccc12,-40,100*,64,-8,-1,-2
O=C(NCc1ccccc1)c1ccc([N+](=O)[O-])cc1,.,.,.,-1,-4,-2
O=C(NCc1cccs1)C1CCC(CNS(=O)(=O)c2cccs2)CC1 (stereo unspecified),.,4,-11,-6,-1,-2
O=c1c2ccccc2nnn1-c1ccccc1,1,.,9,14,10,2
CCSc1nsc(NC(=O)Nc2ccccc2Cl)n1,-11,41*,.,5,-8,0
O=C(NCc1nnc(SCC(=O)N2CCCCC2)o1)c1c(F)cccc1F,17,-5,3,-1,-5,1
COc1cc(C(=O)Nc2ccc(S(=O)(=O)Nc3onc(C)c3C)cc2)cc(OC)c1OC,10,-10,0,.,2,-1
O=C(CCCOc1ccc(Br)cc1)NNC(=O)c1ccncc1,.,.,14,0,67*,2
CC1CCN(C(=O)CCC(=O)N2CC(C)Oc3ccccc32)CC1 (stereo unspecified),8,0,-8,-1,-3,0
CCOC(=O)c1sc2nc(N3CCOCC3)c3c(c2c1N)CC(C)(C)N(C)C3,1,-2,21,-1,-3,-2
CC1(C)Cc2ccccc2C(NNC(=O)c2ccccn2)=N1,-9,5,-14,.,3,0
Cc1csc(SCC(=O)Nc2ccccc2)n1,-28,9,29,2,3,1
CCn1nnnc1SCC(=O)Nc1ccc2c(c1)OCCO2,5,.,37,43*,11,-7
COc1cc(C(=O)N/N=C/c2ccc(OC(=O)c3ccccc3Cl)c(OC)c2)ccc1O,-4,1,13,.,-6,-1
OC(c1ccccc1)c1nc(-c2cccs2)cs1 (stereo unspecified),.,49*,.,6,11,1
Brc1cccc2sc(N3CCN(c4ccccc4)CC3)nc12,3,.,2,3,-3,-3
Cc1cc2nn(-c3ccccc3)nc2cc1NC(=O)c1cccs1,.,.,48,31*,-4,2
O=C(Nc1ccc2c(c1)CCC2)Nc1ccccc1F,7,5,108*,27,1,-18
S=C(NCCc1ccccc1)Nc1ncccn1,1,30,55,-1,4,-1
CCOC(=O)C1CCCCN1C(=O)c1oc2c(Cl)cc(C)cc2c1C (stereo unspecified),2,2,5,-1,-10,-1
SMILES,PfHsp90 yeast 2,esBAF inh,MITF act,Wnt bcat act,Vif inh,N-glyco inh
NNC(=O)CN1CCN(c2ncc(C(F)(F)F)cc2Cl)CC1,23,-15,-5,-2,-8,0
Cc1ccc(OCc2cc(C(=O)N3CC4C[C@@H]5CC3C[C@H](C4)C5)no2)cc1C,9,52*,110*,20,-10,-3
C#CCOCCOCCOCCNc1nc(N2CCN(C(=O)CCCCCCCCCCNC(=O)[C@@H](CCC(=O)O)n3cc(CCCCCN)nn3)CC2)nc(N2CCN(C(=O)CCCCCCCCCCNC(=O)[C@H]([C@@H](C)CC)n3cc(CCCCCN)nn3)CC2)n1,4,5,9,.,0,0
COc1cccc(NC(=O)COC(=O)c2sccc2C)c1,2,50*,108*,7,16,-2
O=C(Nc1ccccn1)c1c(O)c2cccc3c2n(c1=O)CCC3,7,64*,7,.,13,2
O=C(O)c1ccccc1NN=Cc1ccccc1,10,.,40,61*,-2,-2
S=c1[nH]nc(-c2ccncc2)n1/N=C/C(Cl)=C\c1ccccc1,-29,.,71,32*,4,0
COc1ccccc1C(=O)Nc1ccccc1C(=O)NC1CCCCC1,6,1,-11,-4,-11,-2
